# In the library only some 2.4% were active in any assay of this set; here they are far more common.
# Platelet DG rel = inhibitors of platelet dense granule secretion, primary screen, cell-based, MLPCN, human platelets; human platelet-rich plasma, SFLLRN dense granule ATP release, luminescence; inhibition, %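 (compounds screened at 7.5 µM in platelet-rich plasma)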; 0.22% of 300,000 active; AID 1663, 2009;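 active = mean replicate score, as percent of positive control, at or above 50; inconclusive = mean below 50 but at least one replicate at or above 50; inactive = mean and every replicate below 50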
# SENP6 inh = SENP6 protease inhibitors, primary screen, biochemical, luminescence, uHTS | Sentrin-specific protease 6 (Homo sapiens), Q9GZR1 | Recombinant SENP6 catalytic domain, aminoluciferin luminescence | inhibition, % at 10 µM | 1.8% of 330,000 active | AID 2599, 2010;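 active = inhibition above about 50% at the single tested dose, limit read from the data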;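 also: plate controls were DMSO wells with enzyme for no effect and DMSO wells lacking enzyme for full effect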
# SENP7 inh = SENP7 protease inhibitors, primary screen, biochemical, luminescence, uHTS. Sentrin-specific protease 7 (Homo sapiens), Q9BQF6. inhibition, % at 5 µM. 1.5% of 330,000 active. recombinant SENP7, Z-RLRGG-aminoluciferin luminescence, 40 min;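 active = inhibition above about 50% at the single test dose, limit read from the data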;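 also: plate controls were DMSO with enzyme for no effect and no enzyme buffer wells for full effect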
# SENP8 block-1 = human SENP8 protease inhibitors, primary screen, biochemical, fluorescence, Nedd8 protein substrate, uHTS; inhibition, % at 20 µM; recombinant SENP8; 0.64% of 360,000 active; in the data active = inhibition mostly above about 40%, no sharp cut-off; inactive = mostly below about 27%
# Target sequence (Q96LD8 whole entry, looked up): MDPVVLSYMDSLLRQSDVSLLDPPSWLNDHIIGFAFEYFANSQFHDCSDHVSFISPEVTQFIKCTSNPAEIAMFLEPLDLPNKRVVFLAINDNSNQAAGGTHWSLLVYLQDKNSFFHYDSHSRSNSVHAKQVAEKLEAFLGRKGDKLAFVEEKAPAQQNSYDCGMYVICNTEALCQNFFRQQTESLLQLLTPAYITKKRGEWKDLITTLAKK
# SENP8 block-2 = SENP8 protease inhibitors, primary screen, biochemical, luminescence; AID 2540, 2010; 1.2% of 330,000 active; purified SENP8, Z-RLRGG-aminoluciferin cleavage; inhibition, % at 10 µM; in the data active = inhibition above about 50%
# SENP8 conf = SENP8 protease inhibitors, retest, confirmation, biochemical, luminescence, single concentration. AID 488912, 2010. shares compounds with SENP7 inh. Recombinant SENP8, Z-RLRGG-aminoluciferin luminescence, 60 min. inhibition, % at 12.5 µM. 40% of 6,200 active;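 active = mean inhibition across replicates above about 50%, limit read from the data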
# SENP6 conf = SENP6 protease inhibitors, confirmation, biochemical, luminescence, single concentration; 58% of 6,200 active; recombinant SENP6, Z-RLRGG-aminoluciferin luminescence; shares compounds with SENP7 inh; inhibition, % at 12.5 µM
# SENP7 conf = SENP7 protease inhibitors, retest, confirmation, biochemical, luminescence, single concentration; 69% of 6,200 active; recombinant SENP7, Z-RLRGG-aminoluciferin luminescence, 40 min; shares compounds with SENP7 inh; AID 488917, 2010; inhibition, % at 12.5 µM
# Casp3 SENP sel = caspase-3 protease inhibitors, confirmation, selectivity assay for SENP inhibitor project, biochemical, single concentration | shares compounds with SENP7 inh | purified caspase-3, Z-DEVD-aminoluciferin luminescence, 60 min | inhibition, % at 12.5 µM | 60% of 6,200 active;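 active = mean inhibition above about 50%, limit read from the data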;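 also: plate controls were enzyme with DMSO for no effect and wells without caspase-3 for full effect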
# Target sequence (P42574 28-227 limits assumed): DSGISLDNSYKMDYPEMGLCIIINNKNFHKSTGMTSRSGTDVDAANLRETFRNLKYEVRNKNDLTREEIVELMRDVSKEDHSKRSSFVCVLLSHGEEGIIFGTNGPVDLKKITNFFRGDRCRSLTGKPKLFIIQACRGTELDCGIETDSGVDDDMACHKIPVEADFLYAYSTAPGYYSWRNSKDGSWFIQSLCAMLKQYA
# SENP luc ctr = interferes with luciferase luminescence in SENP counter-screen. shares compounds with SENP7 inh. Pre-incubated SENP8/Z-RLRGG-aminoluciferin, luciferase luminescence interference. inhibition, % at 12.5 µM. 39% of 6,200 active;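 active = mean inhibition above about 50% when retested at one dose, limit read from the data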;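 also: plate controls were DMSO wells with completed reaction for no effect and substrate without enzyme for full effect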
# The depositor's hits bear a star; ? = inconclusive; . = no result given.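 The calls were made as follows, unless noted: active = mean inhibition above about 50% in the one-dose retest (limit read from the data); inactive = the rest.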
SMILES,Platelet DG rel,SENP6 inh,SENP7 inh,SENP8 block-1,SENP8 block-2,SENP8 conf,SENP6 conf,SENP7 conf,Casp3 SENP sel,SENP luc ctr
Cc1c(C(C)(C)C)sc(=NC(=O)c2ccccc2O)n1C,-5,63*,72*,-288,60*,19,12,2,12,-3
CO/N=C/CC(=O)c1ccc([N+](=O)[O-])c(CS(=O)(=O)c2ccc(Cl)cc2)c1,2,29,2,21,5,.,.,.,.,.
Cc1ccc(CN2CCN(Cc3ccc4cc(F)ccc4n3)CC2CCO)o1 (centres undefined),4,-2,9,15,-3,.,.,.,.,.
O=C(CCNS(=O)(=O)c1ccccc1)OCC(=O)c1ccc[nH]1,1,-16,8,-14,-7,.,.,.,.,.
Nc1c(C(=O)O)cnc2c(-c3ccc(Cl)cc3)cnn12,23,95*,100*,-401,98*,52*,100*,103*,98*,96*
N/C(=N\OC(=O)CCC1CCCC1)c1ccccn1,-6,87*,68*,7,67*,82*,80*,95*,91*,83*
CCOc1ccc(NC(=O)CN2C(=O)NC(CCc3ccccc3)C2=O)cc1OCC (centres undefined),.,68*,1,10,-7,9,3,-3,-3,-8
Cc1cc(C)cc(-c2nc(-c3ccncc3)no2)c1,6,74*,61*,5,66*,31,27,21,50*,16
COc1cc(/C=C2\SC(=S)N(NC(C)=O)C2=O)ccc1OC(=O)c1ccco1,.,14,-13,22,21,.,.,.,.,.
CCN(c1ccc(NC(=O)COC(=O)c2ccc([N+](=O)[O-])o2)cc1)C(C)C,.,-10,10,33,-6,.,.,.,.,.
C[C@H](CO)N1C[C@H](C)[C@@H](CN(C)C(=O)NC2CCCCC2)Oc2c(NS(=O)(=O)c3cn(C)cn3)cccc2C1=O,.,4,-14,1,6,.,.,.,.,.
O=C(O)C(=Cc1ccccc1[N+](=O)[O-])c1ccc2c(c1)OCO2,.,.,.,-3,.,.,.,.,.,.
CC(=O)c1ccc(NC(=O)/C(Cl)=C/c2ccccc2)cc1,15,67*,85*,6,45,13,19,23,20,8
CCCCN(C(=O)c1ccc([N+](=O)[O-])o1)c1c(N)n(CCCC)c(=O)[nH]c1=O,18,6,-5,-20,-5,.,.,.,.,.
Nc1ccc(-c2nc3ccc(N)cc3s2)cc1,54*,95*,95*,-432,86*,92*,92*,99*,93*,90*
Cc1c(C(=O)N2c3ccccc3CC2C)oc2ccccc12 (centres undefined),7,80*,62*,15,68*,78*,77*,90*,51*,50
Cc1ccc2nc(-c3cccc(NC(=O)c4ccco4)c3)[nH]c2c1,9,92*,95*,-33,87*,2,93*,101*,89*,92*
N/C(=N/OC(=O)c1ccccc1Cl)c1nonc1N,54*,97*,99*,-1,96*,100*,101*,104*,99*,98*
CC(=O)c1sc(NC(=O)C2COc3ccccc3O2)nc1C (centres undefined),-5,52*,19,-46,29,20,24,62*,62*,51*
COc1ccc(Cl)cc1NC(=O)c1cnc2sccn2c1=O,-16,-12,-15,-309,-8,.,.,.,.,.
CC(C)COC(=O)C(C#N)c1nc2ccccc2nc1N1CCN(Cc2ccc3c(c2)OCO3)CC1 (centres undefined),-13,-3,4,-110,-6,.,.,.,.,.
COc1cc2ccccc2cc1C(=O)Nc1ccccc1Cl,-4,58*,4,-46,47,72*,72*,91*,.,42
CC(=O)c1ccc(NC(=O)c2cnn3ccccc23)cc1,27,56*,37,-20,27,33,32,73*,73*,60*
CCCn1c(CN2CCN(C(=O)OCC)CC2)nc2cc(NC(=O)C(C)C)ccc21,18,12,8,4,7,.,.,.,.,.
CCOC(=O)N1CCN(C(=O)Nc2cccc3ccccc23)CC1,-4,52*,18,-310,0,7,8,9,4,5
SMILES,Platelet DG rel,SENP6 inh,SENP7 inh,SENP8 block-1,SENP8 block-2,SENP8 conf,SENP6 conf,SENP7 conf,Casp3 SENP sel,SENP luc ctr
CC(=O)Oc1ccc(/C=C2/CCc3ccccc3C2=O)cc1,31,97*,97*,6,95*,96*,100*,102*,94*,98*
Cc1ncoc1C(=O)Nc1nccs1,2,-4,-3,21,-8,.,.,.,.,.
O=C(Nc1ccc2c(c1)OCCO2)c1cccc(Cl)c1,5,87*,85*,14,77*,7,86*,97*,85*,86*
c1ccc(CSc2ccc(-c3ccccn3)nn2)nc1,6,-18,-6,13,-6,.,.,.,.,.
COC(=O)C(C(=O)OC)c1cc2c(cc1CNS(=O)(=O)c1ccc(C)cc1)OCO2,.,.,.,10,.,.,.,.,.,.
CN(C)c1ccc(/C=N/N2C(=O)c3ccccc3C2=O)cc1,2,-3,91*,26,72*,28,71*,61*,51*,18
CC(NC(=O)c1ccncc1)c1ccc(Cl)cc1Cl (centres undefined),-2,-8,3,8,3,.,.,.,.,.
Cc1ccc(C(=O)Nc2nc(-c3ccccn3)cs2)s1,.,-2,0,-57,-8,.,.,.,.,.
Cc1ccc(/C=C2\Sc3ccccc3C2=O)s1,7,94*,96*,-224,89*,16,86*,94*,67*,65*
COc1cc(/C=C2/SC(=S)N(C)C2=O)ccc1OC(=O)c1ccco1,2,5,66*,34,28,8,7,3,16,28
O=C(Nc1ccc2c(c1)OCO2)c1cccc(F)c1,2,79*,76*,13,46,54*,54*,87*,82*,70*
